Experiments:
Test in all cases: log2 ratio of Biotin-Ahx-Ub-VS probe labelling (fragment/DMSO); higher = less target engagement (more negative = stronger competition), active = hit call of the paper (q ≤ 0.05, log2 ratio ≤ -1)
Conditions in all cases: compound concentration: 200 uM; treatment time: 3 h
USP34 = USP34 (UniProt Q70CQ2)
Summary of the method: (§1)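 Labelled DUBs from HEK293T lysate were NeutrAvidin-enriched, digested with LysC and trypsin, and run by diaPASEF LC-MS/MS. Before that, each 495 µg sample in Tris/CHAPS/IGEPAL buffer with protease inhibitors was treated in triplicate with fragment at 200 µM or vehicle for 3 h, then with Biotin-Ahx-Ub-VS at 0.5 µM final for 1 h. Values are average log2 ratios of fragment over vehicle by unpaired t-test, based on global-median-normalised Spectronaut label-free quantities from proteins with ≥2 unique peptides.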

USP36 = molecular target: T1, USP36 (UniProt Q9P275)
T1 sequence (whole entry): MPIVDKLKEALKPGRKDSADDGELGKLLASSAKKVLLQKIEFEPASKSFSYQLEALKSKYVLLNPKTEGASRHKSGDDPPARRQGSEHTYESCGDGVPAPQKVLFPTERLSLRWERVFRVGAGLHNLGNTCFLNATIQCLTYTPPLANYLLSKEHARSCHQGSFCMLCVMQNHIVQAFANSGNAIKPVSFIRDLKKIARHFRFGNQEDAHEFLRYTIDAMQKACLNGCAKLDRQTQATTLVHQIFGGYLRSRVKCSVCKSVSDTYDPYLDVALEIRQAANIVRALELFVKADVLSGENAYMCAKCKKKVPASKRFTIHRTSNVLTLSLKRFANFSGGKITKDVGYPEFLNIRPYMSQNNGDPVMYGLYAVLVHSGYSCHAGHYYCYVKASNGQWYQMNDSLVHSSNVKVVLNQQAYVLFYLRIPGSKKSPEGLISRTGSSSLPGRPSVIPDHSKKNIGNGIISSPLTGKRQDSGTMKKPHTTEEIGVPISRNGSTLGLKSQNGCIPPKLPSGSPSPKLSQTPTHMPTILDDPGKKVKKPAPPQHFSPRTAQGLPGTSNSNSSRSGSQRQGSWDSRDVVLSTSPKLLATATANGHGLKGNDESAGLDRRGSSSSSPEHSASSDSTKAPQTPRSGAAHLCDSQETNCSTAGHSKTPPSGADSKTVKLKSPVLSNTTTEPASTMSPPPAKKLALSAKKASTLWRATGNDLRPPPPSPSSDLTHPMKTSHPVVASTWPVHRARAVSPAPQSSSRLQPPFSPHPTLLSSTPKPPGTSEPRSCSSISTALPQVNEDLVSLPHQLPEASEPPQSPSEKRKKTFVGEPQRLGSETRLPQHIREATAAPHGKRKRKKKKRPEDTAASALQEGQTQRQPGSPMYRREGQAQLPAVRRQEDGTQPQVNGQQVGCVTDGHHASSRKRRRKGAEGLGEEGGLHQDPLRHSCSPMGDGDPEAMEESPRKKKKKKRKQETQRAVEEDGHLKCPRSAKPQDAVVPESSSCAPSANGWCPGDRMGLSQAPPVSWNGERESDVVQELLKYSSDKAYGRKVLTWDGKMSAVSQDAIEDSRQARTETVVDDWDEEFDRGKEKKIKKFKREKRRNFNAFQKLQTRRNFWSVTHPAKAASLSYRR
Summary of the method: as §1

USP38 = molecular target: T2, USP38 (UniProt Q8NB14)
T2 sequence (whole entry): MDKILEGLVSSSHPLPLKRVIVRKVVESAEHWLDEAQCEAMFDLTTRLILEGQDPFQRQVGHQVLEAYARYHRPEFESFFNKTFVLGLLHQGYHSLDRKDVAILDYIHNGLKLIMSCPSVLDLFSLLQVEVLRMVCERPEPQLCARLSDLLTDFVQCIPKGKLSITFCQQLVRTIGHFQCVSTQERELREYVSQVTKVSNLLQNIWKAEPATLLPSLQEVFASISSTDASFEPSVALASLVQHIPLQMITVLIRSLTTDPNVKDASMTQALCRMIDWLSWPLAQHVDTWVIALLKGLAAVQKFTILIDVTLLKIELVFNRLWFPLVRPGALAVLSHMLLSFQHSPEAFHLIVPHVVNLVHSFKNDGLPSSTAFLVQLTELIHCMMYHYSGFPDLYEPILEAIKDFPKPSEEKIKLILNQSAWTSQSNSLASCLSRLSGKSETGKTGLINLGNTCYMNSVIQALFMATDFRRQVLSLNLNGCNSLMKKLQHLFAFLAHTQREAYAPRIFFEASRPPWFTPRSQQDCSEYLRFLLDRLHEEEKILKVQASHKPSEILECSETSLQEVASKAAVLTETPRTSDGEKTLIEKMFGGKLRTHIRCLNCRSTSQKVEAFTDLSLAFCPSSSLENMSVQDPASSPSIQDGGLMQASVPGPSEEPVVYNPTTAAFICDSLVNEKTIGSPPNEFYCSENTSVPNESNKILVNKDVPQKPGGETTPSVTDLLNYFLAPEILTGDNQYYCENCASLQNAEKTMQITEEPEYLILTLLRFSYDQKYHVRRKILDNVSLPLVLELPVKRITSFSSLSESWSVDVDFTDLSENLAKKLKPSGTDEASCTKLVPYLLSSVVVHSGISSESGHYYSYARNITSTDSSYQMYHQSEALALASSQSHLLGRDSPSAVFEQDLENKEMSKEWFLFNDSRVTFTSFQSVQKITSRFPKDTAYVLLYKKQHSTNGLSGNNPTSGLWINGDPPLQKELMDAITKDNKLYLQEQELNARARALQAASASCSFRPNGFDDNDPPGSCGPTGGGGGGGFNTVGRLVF
Summary of the method: as §1

USP39 = molecular target: T3, USP39 (UniProt Q53GS9)
T3 sequence (whole entry): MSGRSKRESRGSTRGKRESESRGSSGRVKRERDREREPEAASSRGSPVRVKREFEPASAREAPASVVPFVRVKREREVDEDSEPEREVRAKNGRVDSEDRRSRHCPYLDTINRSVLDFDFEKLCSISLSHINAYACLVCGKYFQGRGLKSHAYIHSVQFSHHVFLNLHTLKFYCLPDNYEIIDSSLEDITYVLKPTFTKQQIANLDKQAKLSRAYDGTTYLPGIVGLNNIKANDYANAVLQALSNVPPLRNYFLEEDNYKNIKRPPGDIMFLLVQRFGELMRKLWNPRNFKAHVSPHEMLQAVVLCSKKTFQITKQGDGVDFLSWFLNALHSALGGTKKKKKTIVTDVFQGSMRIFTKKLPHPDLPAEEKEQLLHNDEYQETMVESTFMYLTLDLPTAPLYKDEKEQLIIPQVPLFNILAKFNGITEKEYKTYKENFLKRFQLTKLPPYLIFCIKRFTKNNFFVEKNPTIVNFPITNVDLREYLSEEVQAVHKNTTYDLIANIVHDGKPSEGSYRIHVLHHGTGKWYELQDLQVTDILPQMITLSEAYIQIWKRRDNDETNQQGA
Summary of the method: as §1

USP4 = molecular target: T4, USP4 (UniProt Q13107)
T4 sequence (whole entry): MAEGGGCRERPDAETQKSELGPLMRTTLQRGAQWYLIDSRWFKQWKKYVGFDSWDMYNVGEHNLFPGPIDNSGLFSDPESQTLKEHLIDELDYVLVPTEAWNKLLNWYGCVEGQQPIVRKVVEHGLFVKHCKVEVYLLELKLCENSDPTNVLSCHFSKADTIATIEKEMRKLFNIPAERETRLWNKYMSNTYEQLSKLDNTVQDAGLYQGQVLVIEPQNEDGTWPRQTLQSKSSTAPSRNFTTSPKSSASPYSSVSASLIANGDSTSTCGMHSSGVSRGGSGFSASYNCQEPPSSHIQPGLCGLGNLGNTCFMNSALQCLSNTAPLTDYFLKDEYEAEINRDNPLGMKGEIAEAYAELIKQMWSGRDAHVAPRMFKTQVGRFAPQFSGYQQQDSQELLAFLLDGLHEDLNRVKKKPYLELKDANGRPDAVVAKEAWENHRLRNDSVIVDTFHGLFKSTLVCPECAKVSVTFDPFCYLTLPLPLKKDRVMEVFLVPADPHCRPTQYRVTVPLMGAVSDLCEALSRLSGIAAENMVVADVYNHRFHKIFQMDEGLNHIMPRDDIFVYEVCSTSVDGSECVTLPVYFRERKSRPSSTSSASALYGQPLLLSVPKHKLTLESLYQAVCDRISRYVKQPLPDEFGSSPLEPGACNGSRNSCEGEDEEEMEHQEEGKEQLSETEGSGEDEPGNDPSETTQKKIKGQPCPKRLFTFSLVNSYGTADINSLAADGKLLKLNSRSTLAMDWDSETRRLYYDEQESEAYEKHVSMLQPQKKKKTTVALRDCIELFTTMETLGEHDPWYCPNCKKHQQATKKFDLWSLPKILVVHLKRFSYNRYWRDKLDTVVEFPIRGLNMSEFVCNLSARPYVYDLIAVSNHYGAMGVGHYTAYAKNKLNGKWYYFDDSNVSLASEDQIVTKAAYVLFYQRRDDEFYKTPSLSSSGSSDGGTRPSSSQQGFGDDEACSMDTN
Summary of the method: as §1

Measured: log2 ratio of Biotin-Ahx-Ub-VS probe labelling

USP34, sequence (Q70CQ2 whole entry, the tested form may be a part): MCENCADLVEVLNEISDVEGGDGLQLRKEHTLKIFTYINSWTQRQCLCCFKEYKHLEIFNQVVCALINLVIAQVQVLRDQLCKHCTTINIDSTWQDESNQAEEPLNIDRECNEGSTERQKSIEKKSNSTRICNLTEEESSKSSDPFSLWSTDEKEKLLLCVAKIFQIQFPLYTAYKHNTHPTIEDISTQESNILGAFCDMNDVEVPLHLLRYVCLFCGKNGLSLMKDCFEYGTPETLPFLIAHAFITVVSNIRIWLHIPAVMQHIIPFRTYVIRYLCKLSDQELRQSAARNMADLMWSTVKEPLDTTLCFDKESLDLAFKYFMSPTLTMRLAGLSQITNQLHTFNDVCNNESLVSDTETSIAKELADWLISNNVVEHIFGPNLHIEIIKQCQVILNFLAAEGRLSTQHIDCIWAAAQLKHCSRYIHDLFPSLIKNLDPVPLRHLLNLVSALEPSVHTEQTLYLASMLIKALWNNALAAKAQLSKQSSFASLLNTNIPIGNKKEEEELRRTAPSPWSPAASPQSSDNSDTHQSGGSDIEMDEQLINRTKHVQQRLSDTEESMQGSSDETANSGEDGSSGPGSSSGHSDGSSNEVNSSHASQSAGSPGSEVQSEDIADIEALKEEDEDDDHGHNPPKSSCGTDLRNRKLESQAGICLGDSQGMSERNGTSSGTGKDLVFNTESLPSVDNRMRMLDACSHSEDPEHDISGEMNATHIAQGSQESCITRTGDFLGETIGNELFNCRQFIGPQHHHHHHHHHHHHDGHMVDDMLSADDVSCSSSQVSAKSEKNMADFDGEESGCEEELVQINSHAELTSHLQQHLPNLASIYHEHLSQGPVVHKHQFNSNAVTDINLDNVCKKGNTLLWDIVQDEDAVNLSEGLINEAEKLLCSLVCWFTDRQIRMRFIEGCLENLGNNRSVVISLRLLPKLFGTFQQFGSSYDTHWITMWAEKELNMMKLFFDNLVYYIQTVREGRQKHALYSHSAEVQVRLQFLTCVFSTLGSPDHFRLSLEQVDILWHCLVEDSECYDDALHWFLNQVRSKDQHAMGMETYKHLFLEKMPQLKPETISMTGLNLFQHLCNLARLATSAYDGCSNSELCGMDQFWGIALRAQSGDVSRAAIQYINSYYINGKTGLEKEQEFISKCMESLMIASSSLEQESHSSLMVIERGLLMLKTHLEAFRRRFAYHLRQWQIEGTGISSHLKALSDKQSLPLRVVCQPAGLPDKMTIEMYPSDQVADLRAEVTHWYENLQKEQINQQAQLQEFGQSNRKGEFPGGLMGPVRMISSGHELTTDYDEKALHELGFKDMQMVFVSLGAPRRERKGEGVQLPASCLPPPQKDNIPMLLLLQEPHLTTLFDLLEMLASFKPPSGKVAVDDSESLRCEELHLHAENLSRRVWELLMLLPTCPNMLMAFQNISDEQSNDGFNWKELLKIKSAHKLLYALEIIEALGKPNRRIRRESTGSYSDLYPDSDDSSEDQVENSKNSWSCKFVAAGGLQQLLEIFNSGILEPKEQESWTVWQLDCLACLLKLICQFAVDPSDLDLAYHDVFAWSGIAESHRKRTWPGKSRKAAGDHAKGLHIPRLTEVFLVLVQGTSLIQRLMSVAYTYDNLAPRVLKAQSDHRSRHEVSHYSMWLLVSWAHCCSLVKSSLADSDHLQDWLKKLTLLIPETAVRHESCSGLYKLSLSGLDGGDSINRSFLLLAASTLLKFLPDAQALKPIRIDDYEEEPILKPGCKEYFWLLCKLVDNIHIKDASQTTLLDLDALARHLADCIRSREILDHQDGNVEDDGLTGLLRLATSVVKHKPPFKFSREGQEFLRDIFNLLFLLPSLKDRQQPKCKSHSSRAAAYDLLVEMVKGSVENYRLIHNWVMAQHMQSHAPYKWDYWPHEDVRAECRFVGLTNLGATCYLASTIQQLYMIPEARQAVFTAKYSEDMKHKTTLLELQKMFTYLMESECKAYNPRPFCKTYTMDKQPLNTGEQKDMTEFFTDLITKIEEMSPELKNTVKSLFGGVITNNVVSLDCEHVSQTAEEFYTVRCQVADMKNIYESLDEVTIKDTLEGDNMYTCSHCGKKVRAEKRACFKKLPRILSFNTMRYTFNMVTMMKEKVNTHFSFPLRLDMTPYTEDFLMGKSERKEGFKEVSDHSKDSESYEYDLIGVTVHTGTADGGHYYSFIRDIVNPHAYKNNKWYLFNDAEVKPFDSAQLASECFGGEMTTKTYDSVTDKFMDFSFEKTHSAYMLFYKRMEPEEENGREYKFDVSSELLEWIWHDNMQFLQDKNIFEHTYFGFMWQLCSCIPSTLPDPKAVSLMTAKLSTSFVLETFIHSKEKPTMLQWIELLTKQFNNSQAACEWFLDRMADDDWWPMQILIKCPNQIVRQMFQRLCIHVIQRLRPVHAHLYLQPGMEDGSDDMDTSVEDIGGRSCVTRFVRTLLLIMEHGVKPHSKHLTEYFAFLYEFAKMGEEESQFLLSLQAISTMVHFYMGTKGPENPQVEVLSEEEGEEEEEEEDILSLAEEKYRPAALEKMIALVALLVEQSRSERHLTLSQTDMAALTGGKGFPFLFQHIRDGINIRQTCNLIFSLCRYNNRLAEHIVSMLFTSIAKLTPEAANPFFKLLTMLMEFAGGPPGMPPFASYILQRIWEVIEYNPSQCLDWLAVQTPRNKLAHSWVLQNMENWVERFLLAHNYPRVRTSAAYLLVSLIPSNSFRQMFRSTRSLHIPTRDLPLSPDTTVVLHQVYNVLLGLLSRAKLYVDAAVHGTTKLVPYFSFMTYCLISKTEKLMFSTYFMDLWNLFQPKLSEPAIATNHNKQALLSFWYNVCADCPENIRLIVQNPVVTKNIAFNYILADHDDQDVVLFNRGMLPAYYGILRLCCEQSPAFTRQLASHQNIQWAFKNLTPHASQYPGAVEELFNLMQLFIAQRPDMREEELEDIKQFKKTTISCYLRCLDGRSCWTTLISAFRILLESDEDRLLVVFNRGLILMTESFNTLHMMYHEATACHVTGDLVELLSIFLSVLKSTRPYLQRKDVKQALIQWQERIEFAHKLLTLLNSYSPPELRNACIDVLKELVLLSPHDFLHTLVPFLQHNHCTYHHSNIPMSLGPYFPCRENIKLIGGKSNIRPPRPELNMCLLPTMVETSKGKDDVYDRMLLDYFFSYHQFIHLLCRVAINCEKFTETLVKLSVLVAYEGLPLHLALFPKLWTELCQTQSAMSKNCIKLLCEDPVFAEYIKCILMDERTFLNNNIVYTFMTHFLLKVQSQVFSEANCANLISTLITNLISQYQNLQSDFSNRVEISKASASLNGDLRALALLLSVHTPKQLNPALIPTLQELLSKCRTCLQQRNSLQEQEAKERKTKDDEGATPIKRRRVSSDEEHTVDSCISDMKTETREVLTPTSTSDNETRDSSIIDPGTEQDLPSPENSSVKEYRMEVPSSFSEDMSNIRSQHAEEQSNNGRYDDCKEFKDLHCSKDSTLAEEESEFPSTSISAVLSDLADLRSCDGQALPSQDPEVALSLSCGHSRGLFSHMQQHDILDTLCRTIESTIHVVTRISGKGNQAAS

Cc1ccc2nnc(CNC(=O)CCl)n2c1
inactive: USP34 -0.0797 | USP36 -0.0909 | USP38 -0.0516 | USP39 -0.108 | USP4 0.17
